From PubChem BioAssay AID493056 (National Center for Advancing Translational Sciences (NCATS), 2011)
About 2,400 (0.67%) of roughly 360,000 compounds were called active. What follows is part of a selection rich in actives, with near analogues and random picks from the rest. A number with no mark means an inactive call. Cut-off read from the data, not from the text of the source: active = enhancement above about 30%; inactive = the rest.
Note: 0% is about no effect.

The compounds below were run against Thyrotropin-releasing hormone receptor (Homo sapiens) (UniProt P34981) (assay: qHTS for Small Molecule Agonists and Allosteric Enhancers of Human TRH Receptor: Primary Screen for Enhancers). Settings: TRHR cells, fluo-8 calcium fluorescence, EC20 TRH enhancement; at 2 µM; stronger effect = higher value.
Sequence of Thyrotropin-releasing hormone receptor (Homo sapiens) (P34981 whole entry, looked up): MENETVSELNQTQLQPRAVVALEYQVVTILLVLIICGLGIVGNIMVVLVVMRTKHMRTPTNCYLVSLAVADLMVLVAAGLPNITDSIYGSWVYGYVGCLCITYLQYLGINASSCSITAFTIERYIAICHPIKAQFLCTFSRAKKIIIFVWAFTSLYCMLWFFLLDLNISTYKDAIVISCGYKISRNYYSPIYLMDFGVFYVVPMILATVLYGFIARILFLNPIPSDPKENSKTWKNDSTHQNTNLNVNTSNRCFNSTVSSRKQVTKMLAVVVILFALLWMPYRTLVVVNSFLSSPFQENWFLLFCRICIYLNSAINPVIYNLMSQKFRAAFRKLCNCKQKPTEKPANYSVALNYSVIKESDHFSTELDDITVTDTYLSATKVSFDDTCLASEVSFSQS
In short: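 TRHR-expressing cells loaded with fluo-8 calcium dye were read kinetically (ex 480/em 530) during compound addition, then stimulated with an EC20 of TRH (10 nM final). Enhancement of the Gq-mediated intracellular calcium response was scored.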
`CCOc1ccccc1NC(=O)COc1ccc(S(=O)(=O)N2CCCC2)cc1` gave an enhancement of 19.7%. For `CCC(Sc1nc2n[nH]c(C)c2c(=N)n1-c1ccccc1Cl)C(=O)N(CC)CC` (centres undefined), the enhancement was -2.62%. `CCc1ccccc1NC(=O)CSc1nc(C)c(C(=O)Nc2ccccc2)c(-c2ccc(Cl)cc2)c1C#N` gave an enhancement of -0.268%. `COc1ccc(NC(=O)c2sc3nc(-c4cc5cccc(OC)c5oc4=O)[nH]c(=O)c3c2C)cc1` was tested, and the enhancement was 8.15%. With `Cc1ccccc1OCc1nc2c3cnn(-c4ccccc4F)c3ncn2n1` the enhancement was 8.56%. Work on `O=C(NC1C2CC3CC(C2)CC1C3)c1ccc(N2CCNCC2)c([N+](=O)[O-])c1` (centres undefined) yielded an enhancement of 2.28%. `COc1ccccc1C(=O)N(Cc1ccc(C)o1)C1CCS(=O)(=O)C1` (centres undefined) gave an enhancement of 0.844%. `Cc1ccccc1CSc1nc2c([nH]c3ccccc32)c(=O)n1C` showed an enhancement of -2.07%. `O=C(Nc1nnc(C2CC(=O)N(c3ccc(Cl)cc3)C2)s1)c1ccco1` (centres undefined) gave an enhancement of -3.65%. `Nc1ncc(S(=O)(=O)Nc2ccc(OC(F)(F)F)cc2)cn1` was tested, and the enhancement was -5.87%. With `Cc1ccc(C)c(OCC(=O)Nc2sc3c(c2C#N)CCCC3)c1C` the enhancement was 0.637%. With `C/C(=C\c1ccco1)CN1CCC(N2CCC(C(=O)N3CCOCC3)CC2)CC1` the enhancement was 46.7% (active). Work on `O=C(c1ccc2ccccc2n1)N1CCN(c2ccccc2Cl)CC1` yielded an enhancement of 2.59%. `CCOC(=O)c1nn(-c2cccc(C)c2)cc1C(=O)c1ccccc1` gave an enhancement of 11%. In the case of `CCN1CCC(N(Cc2ccc(F)cc2)C(=O)Nc2cc(C)ccc2C)CC1`, the enhancement is reported as 10%. With `CN1CCN(S(=O)(=O)c2ccc(N3CCN(S(=O)(=O)c4cccs4)CC3)nc2)CC1` the enhancement was 39.6% (active). For `CCOC(=O)C1CCN(C(=O)C2(NC(=O)Nc3cccc(F)c3)CCCCC2)CC1`, the enhancement was 34.3% (active). `CCC(C)NC(=O)c1ccc(NC(=O)CC2SC(N3CCCCC3)=NC2=O)cc1` (centres undefined) gave an enhancement of -8.07%. Work on `Cc1ccccc1CC1(CO)CCCN(Cc2ccc3c(c2)OCCO3)C1` (centres undefined) yielded an enhancement of 2.06%. For `Cc1cc(Cl)ccc1OCC(=O)N(Cc1ccc(N(C)C)cc1)C1CCS(=O)(=O)C1` (centres undefined), the enhancement was -2.26%. `CN(C)c1ccc(Nc2c3c4c(cccc4n(C)c2=O)C(=O)c2ccccc2-3)cc1` was tested, and the enhancement was 30.8% (active). With `O=C1N=C(N2CCOCC2)S/C1=C\C=C/c1ccccc1` the enhancement was -2.61%. With `CCOC(OCC)c1ccc(/C=C\c2nccc(N)n2)cc1` the enhancement was 30% (active). With `CC(C)(C)c1ccc(C(=O)N2CCC(c3nc(-c4ccc(S(=O)(=O)N5CCCC5)cc4)no3)CC2)cc1` the enhancement was -2.71%.
